Experimental findings from PubChem BioAssay are described below.

A number with no mark means an inactive call. Calls of active or inactive are those of the source. Rule as the data show it, unless noted: active = inhibition above about 36%; inactive = the rest.

Test [1] concerns transactivating tegument protein VP16 (Human herpesvirus 1). The experiment in a line: compounds suppressing VP16-driven luciferase signal – cell-based, luminescence, single concentration, counter-screen for SRC2 inhibitor project (AID 652007). The following applies: cell-based VP16 transactivation luciferase reporter, at 8.9 µM, stronger effect = higher value. On the technique in general: The purpose of a counterscreen is to sort out artefacts and off-target activity.

Test [2] addresses Nuclear receptor coactivator 2 (Homo sapiens) (UniProt Q15596). The experiment in a line: inhibition of GAL4-SRC2 driven luciferase expression – cell-based, luminescence, HEK293, triplicate, confirmation (AID 652008;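 active = mean inhibition above 46.5%, the solvent-only control mean plus 3 SD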;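 also: 0% = DMSO-treated cells and 100% = Gossypol at 36 µM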). The following applies: HEK293 GAL4-SRC2 luciferase reporter, at 8.9 µM, stronger effect = higher value.

Nuclear receptor coactivator 2 (Homo sapiens), sequence (Q15596 whole entry, looked up, the tested form may be a part): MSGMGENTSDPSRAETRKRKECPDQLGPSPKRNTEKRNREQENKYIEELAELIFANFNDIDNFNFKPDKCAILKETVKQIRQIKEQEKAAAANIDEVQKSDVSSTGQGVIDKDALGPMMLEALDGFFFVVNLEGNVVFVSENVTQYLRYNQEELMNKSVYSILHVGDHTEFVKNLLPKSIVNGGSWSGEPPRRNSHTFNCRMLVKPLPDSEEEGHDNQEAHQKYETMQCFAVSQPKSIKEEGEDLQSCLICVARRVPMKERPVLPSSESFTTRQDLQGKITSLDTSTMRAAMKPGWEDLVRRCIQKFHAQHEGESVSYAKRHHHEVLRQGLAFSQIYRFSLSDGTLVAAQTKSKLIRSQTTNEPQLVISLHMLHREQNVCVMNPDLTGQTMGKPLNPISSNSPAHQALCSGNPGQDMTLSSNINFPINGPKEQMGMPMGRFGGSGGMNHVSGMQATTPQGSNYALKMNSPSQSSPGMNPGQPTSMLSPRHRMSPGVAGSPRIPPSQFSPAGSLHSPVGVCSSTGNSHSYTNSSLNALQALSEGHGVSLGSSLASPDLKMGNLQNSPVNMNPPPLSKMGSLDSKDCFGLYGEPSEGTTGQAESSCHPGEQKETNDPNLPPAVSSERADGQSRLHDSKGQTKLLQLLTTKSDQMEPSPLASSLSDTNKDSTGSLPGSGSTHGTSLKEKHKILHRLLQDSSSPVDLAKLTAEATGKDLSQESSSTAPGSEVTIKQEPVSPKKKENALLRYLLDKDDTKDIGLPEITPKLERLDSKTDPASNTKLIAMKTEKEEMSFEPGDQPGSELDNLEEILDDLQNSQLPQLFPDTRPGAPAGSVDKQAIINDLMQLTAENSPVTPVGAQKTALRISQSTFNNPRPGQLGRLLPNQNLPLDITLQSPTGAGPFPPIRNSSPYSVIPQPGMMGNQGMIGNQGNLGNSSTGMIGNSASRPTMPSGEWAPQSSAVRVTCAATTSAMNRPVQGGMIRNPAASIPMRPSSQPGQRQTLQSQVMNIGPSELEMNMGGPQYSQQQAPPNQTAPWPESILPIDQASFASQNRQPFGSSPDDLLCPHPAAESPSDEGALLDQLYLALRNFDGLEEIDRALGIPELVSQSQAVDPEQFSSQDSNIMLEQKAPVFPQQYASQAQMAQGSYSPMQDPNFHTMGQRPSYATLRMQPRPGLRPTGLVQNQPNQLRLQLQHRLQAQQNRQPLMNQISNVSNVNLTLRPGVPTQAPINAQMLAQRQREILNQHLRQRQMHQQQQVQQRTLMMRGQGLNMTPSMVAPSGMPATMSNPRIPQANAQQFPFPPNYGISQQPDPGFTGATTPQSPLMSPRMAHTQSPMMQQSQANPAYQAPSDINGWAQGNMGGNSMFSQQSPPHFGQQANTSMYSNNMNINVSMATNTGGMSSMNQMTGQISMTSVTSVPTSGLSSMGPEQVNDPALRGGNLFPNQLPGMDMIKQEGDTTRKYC

A word on the inhibition: it is the drop in the measured response relative to a control, in per cent. For the compound `CCC(C(=O)NCc1ccc(F)cc1)n1nc(C)n2c(cc3occc32)c1=O` (centres undefined), the results for the inhibition in test [1] and in test [2] were -13.4% and -6.88%, respectively.

On to `CCC/C(C#Cc1ccsc1)=C1/c2ccccc2C(=O)N1c1ccccc1`, for which the inhibition is -8.53% in test [1] and -18.8% in test [2].

For the compound `O=C(O)CCSc1ncnc2sc(-c3ccccc3)cc12`, the inhibition was 67.7% (active) in test [1] and 88.4% (active) in test [2].

`Cc1ccc(S(=O)(=O)N2CCC(C(=O)Nc3ccc(S(=O)(=O)N4CCOCC4)cc3)CC2)cc1`: the inhibition in test [1] is 8%; in test [2], 30.2%.

Turning to `Cc1sc2ncnc(N3CCC(C(=O)Nc4ccc(S(N)(=O)=O)cc4)CC3)c2c1C`, the inhibition in test [1] was -3.11%; in test [2], 30.8%.

Regarding `CC(C)C[C@@H]1Cc2[nH][nH]c(=O)c2[C@H](C(C)C)O1`, the values for the inhibition in test [1] and in test [2] were -6.29% and -23.6%, respectively.

In the case of `Cc1nnc(SCc2nc3sc(C(=O)O)c(C)c3c(=O)[nH]2)s1`, the inhibition in test [1] is 21.2%; in test [2], 9.02%.

Consider `C[n+]1cc2c3c(ccc2c2ccc4cc5c(cc4c21)OCO5)OCO3`, for which the inhibition was 96% (active) in test [1] and 98.7% (active) in test [2].

Regarding `CC(=O)c1cc2c(cc1NC(=O)c1ccc(-n3nc(C)cc3C)cc1)OCO2`, the inhibition in test [1] was -6.86%; in test [2], -7.82%.

Take `CCCOc1ccc(C(=O)C(CN2CCOCC2)c2ccccc2)cc1` (centres undefined): the inhibition was 14% in test [1] and 53.9% (active) in test [2].

Consider `COCc1cc(C)[nH]c(=O)c1C(=O)NC12CC3CC(CC(C3)C1)C2`, for which the values for the inhibition in test [1] and in test [2] were 15.4% and -11%, respectively.

With `Cc1cccc(C(=O)O/N=C(\N)c2ccccn2)c1`, the inhibition in test [1] is -73.6%; in test [2], -81.6%.

Regarding `O=C(CCCN1C(=O)/C(=C/c2ccccc2)SC1=S)NCCCn1ccnc1`, the values for the inhibition in test [1] and in test [2] were 35.9% (active) and 26.1%, respectively.

`CCN(CC)c1ccc(/C=N/Nc2nn[nH]n2)cc1`: the inhibition in test [1] is -13.6%; in test [2] it was 43.4%.

Turning to `CC/C=C\[C@H](O)[C@H](O)C1=C(C)C(=O)[C@]2(O1)C(=O)N[C@@](OC)(C(=O)c1ccccc1)C2O` (some centres undefined), the inhibition in test [1] was -28.1%; in test [2] it was -3.87%.

For the compound `C=CCN(CC=C)C(=O)c1cccc(S(=O)(=O)N2c3ccccc3CC2C)c1` (centres undefined), the inhibition in test [1] was 24.9%; in test [2] it was 28.7%.

Regarding `COc1ccc(OCCNC(=O)c2ccc3nc(C)c(N(C)C(=O)CCc4ccccc4)n3c2)cc1`, the inhibition was -12.5% in test [1] and 2.8% in test [2].

In the case of `c1cc(-c2nnc3n2N=C(c2ccc4c(c2)OCO4)CS3)ccn1`, the figures for the inhibition in test [1] and in test [2] were -3.48% and 42.4%, respectively.

`CCOC(=O)c1c(C)nn(-c2ccc(NC(=O)c3c(C)noc3C)cc2)c1C`: the figures for the inhibition in test [1] and in test [2] were 11.6% and 52.8% (active), respectively.

On to `O=c1[nH]c2ccc(Br)cc2c(=O)o1`, for which the values for the inhibition in test [1] and in test [2] were 44.5% (active) and 34.9%, respectively.

On to `CCn1ccnc1CNC(=O)C1CCC(=O)N(Cc2ccccc2F)C1` (centres undefined), for which the inhibition in test [1] is -4.87%; in test [2], -23.7%.

On to `CN(Cc1ccccc1)C(=O)c1ccc(NC(=O)C2CCN(C(=O)OC(C)(C)C)CC2)cc1`, for which the inhibition in test [1] is 15.8%; in test [2], 60.4% (active).

With `COc1ccc(C(=O)Nc2nc3ccccc3[nH]2)cc1`, the results for the inhibition in test [1] and in test [2] were -57.5% and 13.5%, respectively.

`Cc1ccc(NC(=O)COC(=O)C2=NN(c3ccccc3)C(=O)CC2)c(Br)c1`: the inhibition in test [1] is -16.2%; in test [2] it was -37.9%.

Turning to `Cc1ccc(S(=O)(=O)c2nc(NCCN(C)C)sc2Cl)cc1`, the results for the inhibition in test [1] and in test [2] were -5.23% and 28.4%, respectively.

For `Cc1nc(S(=O)(=O)N(C)c2ccccc2)c(C#N)c(C)c1Cl`, the inhibition is 3.59% in test [1] and 40.9% in test [2].

Take `Cc1cc(N2CCOCC2)c2c(N)cc(C)c(C)c2n1`: the inhibition in test [1] is -7.44%; in test [2] it was -11.2%.

For `O=C(NCc1ccco1)/C(=C/c1cccc([N+](=O)[O-])c1)NC(=O)c1ccco1`, the inhibition in test [1] is -6.26%; in test [2] it was -17.7%.

As for `O=C1C=CC(=O)C(CNc2ccc(C(=O)OCc3ccccc3)cc2)=C1`, the inhibition in test [1] is 38.2% (active); in test [2], 39.2%.

As for `CN(C(=O)CCc1nnc(-c2ccc(-c3ccccc3)cc2)o1)C1CCOCC1`, the inhibition in test [1] is -6.16%; in test [2] it was 26.7%.

`Cc1cc(=O)c2ccccc2n1Cc1ccccc1`: the inhibition is -10.6% in test [1] and 18.6% in test [2].

For the compound `Cn1cnnc1SCC(=O)NC1CCCC1`, the inhibition was -4.24% in test [1] and -19.9% in test [2].

`COc1ccc(/C=C2\SC(=S)N(CCCC(=O)NNC(=O)c3ccccc3O)C2=O)cc1`: the inhibition was 89.9% (active) in test [1] and 93.1% (active) in test [2].

With `COc1ccc(C(=O)C(CN2CCCC2)c2ccccc2)cc1` (centres undefined), the inhibition is 0.75% in test [1] and 40.2% in test [2].

As to `O=c1c(Br)ccc(Br)cc1Br`, the inhibition in test [1] was 97.7% (active); in test [2] it was 99.4% (active).

`Cc1ccc(-c2c(C(=O)N/N=C/C3CCCCC3)nnn2-c2nonc2N)cc1`: the inhibition is -21.5% in test [1] and -23% in test [2].

On to `CC(C)c1cc(CNC(=O)c2ccc(OC3CCN(Cc4ccccn4)CC3)cc2)on1`, for which the inhibition in test [1] was -9.72%; in test [2] it was 11.8%.
